The full data set covers some 8,800 targets. This sample favours those with a hit. About 0.5% of all pairs of compound and target were hits.
Key:
Experiment in all cases: log2 fold change, soluble protein after heating vs DMSO (PISA); higher = thermal stabilisation; K562 lysate, 10 uM; active = over 0.2 and 3.5 SD of the protein, either way, in both replicates (recomputed)
erlotinib = compound: C#Cc1cccc(Nc2ncnc3cc(OCCOC)c(OCCOC)cc23)c1 [erlotinib]
Summary of the method: (§1)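 The values are log-two fold changes in thermal stability compared with solvent controls and come from duplicates. They were obtained by TMTpro 16plex LC-MS/MS, with channel sums equalised, on the supernatant after 21,000xg for 90 min. That supernatant came from crude K562 extract at 1 mg/mL protein treated with 10 μM compound for 30 min, heated for 3 min across 48°C-58°C, pooled and brought to 0.5% NP-40 at 4°C.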

[1] = compound: C/C(=N\NC(=O)C1=CC(=CC=C1)S(=O)(=O)N2CCOCC2)/C3=C(C=CC(=C3)Cl)O
Summary of the method: as §1

[2] = compound: C1=CC(=CC=C1C2=NC3=C(N2)C=C(C=C3)C(=O)N)OC4=CC=C(C=C4)Cl
Summary of the method: as §1

[3] = compound: C1=CC2=C(C=CC(=C2)/C=C\3/C(=O)NC(=NCC4=CC=CS4)S3)N=C1
Summary of the method: as §1

[4] = compound: C1=CC2=NC=CN=C2C=C1/C=C/3\C(=O)NC(=O)S3
Summary of the method: as §1

[5] = compound: C1=CC=C(C=C1)C2=NC(=C(N2)C3=CC=NC=C3)C4=CC(=C(C=C4)Cl)O
Summary of the method: as §1

[6] = compound: C1=CC=C2C(=C1)C3=NNC4=CC=CC(=C43)C2=O
Summary of the method: as §1

[7] = compound: C1CCN(C1)C(=O)NC2=CC=CC(=C2)NC3=NC=C(C(=N3)NCCC4=CN=CN4)Br
Summary of the method: as §1

[8] = compound: C1CN(CCC1(CC2=CC=C(C=C2)Cl)N)C3=NC=NC4=C3C=CN4
Summary of the method: as §1

IRAK-1-4 Inhibitor I = compound: C1COCCN1CCN2C3=CC=CC=C3N=C2NC(=O)C4=CC(=CC=C4)[N+](=O)[O-] [IRAK-1-4 Inhibitor I]
Summary of the method: as §1

ibrutinib = compound: C=CC(=O)N1CCC[C@@H](n2nc(-c3ccc(Oc4ccccc4)cc3)c3c(N)ncnc32)C1 [ibrutinib]
Summary of the method: as §1

[9] = compound: CC(=O)c1cnc2ccc(-c3cc(Cl)c(O)c(Cl)c3)nc2c1N[C@H]1CC[C@H](CN(C)C)CC1
Summary of the method: as §1

ralimetinib = compound: CC(C)(C)Cn1c(N)nc2ccc(-c3[nH]c(C(C)(C)C)nc3-c3ccc(F)cc3)nc21 [ralimetinib]
Summary of the method: as §1

[10] = compound: CC(C)(O)CC(=O)NCCn1ccc2ncnc(Nc3ccc(Oc4cccc(C(F)(F)F)c4)c(Cl)c3)c21
Summary of the method: as §1

[11] = compound: CC(C)C1=C2N=C(C=C(N2N=C1)NCC3=CC=CC=C3)NCCCCCCN
Summary of the method: as §1

[12] = compound: CC1=C(C(CC(=O)N1)C2=CC=C(C=C2)C(F)(F)F)C(=O)NC3=C(C=C4C(=C3)C=NN4)F
Summary of the method: as §1

[13] = compound: CC1=C(C2=C(C=C1)C(=O)C3=CC=CC=C3N2CCCN)C
Summary of the method: as §1

[14] = compound: CC1=C(C=C(C=C1)NC(=O)C2=CC(=CC=C2)C(C)(C)C#N)NC3=CC4=C(C=C3)N=CN(C4=O)C
Summary of the method: as §1

[15] = compound: CC1=C(C=C(C=C1)NC(=O)C2=CC(=CC=C2)N(C)C)NC(=O)C3=CC=C(C=C3)O
Summary of the method: as §1

[16] = compound: CC1=CC=C(C=C1)SC2=C3C=C(SC3=CN=C2)C(=O)N
Summary of the method: as §1

Measured: log2 fold change

RABGGTB (UniProt P53611)
Chain of UniProt P53611 (P53611 whole entry, looked up): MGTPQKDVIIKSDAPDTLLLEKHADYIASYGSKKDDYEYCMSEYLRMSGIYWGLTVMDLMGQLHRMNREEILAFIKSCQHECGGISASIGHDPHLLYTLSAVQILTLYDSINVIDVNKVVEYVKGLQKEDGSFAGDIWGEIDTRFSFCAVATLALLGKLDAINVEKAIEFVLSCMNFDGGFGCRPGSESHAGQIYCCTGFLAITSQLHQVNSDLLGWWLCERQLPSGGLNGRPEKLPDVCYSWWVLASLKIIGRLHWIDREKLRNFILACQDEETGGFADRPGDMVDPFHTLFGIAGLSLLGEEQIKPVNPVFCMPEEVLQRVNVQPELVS
inactive: erlotinib 0.01 | [1] 0.026 | [2] -0.015 | [3] 0.021 | [4] 0.04 | [5] -0.023 | [6] -0.093 | [7] -0.029 | [8] 0.003 | IRAK-1-4 Inhibitor I 0.03 | ibrutinib -0.017 | [9] -0.042 | ralimetinib 0.018 | [10] -0.052 | [11] 0.015 | [12] -0.002 | [13] -0.006 | [14] -0.013 | [15] 0.048 | [16] 0.013

RSU1 (UniProt Q15404)
Chain of UniProt Q15404 (Q15404 whole entry, looked up): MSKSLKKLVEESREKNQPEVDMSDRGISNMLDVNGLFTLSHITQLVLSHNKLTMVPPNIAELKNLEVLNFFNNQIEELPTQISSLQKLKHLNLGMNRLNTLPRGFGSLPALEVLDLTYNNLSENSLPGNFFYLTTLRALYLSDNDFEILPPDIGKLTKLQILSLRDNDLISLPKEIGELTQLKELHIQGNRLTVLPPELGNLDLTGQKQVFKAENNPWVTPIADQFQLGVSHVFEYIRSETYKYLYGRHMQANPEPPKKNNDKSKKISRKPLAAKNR
inactive: erlotinib 0.017 | [1] 0.006 | [2] -0.039 | [3] -0.052 | [4] -0.011 | [5] -0.003 | [6] 0.017 | [7] 0.009 | [8] -0.027 | IRAK-1-4 Inhibitor I 0 | ibrutinib 0 | [9] 0.005 | ralimetinib -0.005 | [10] -0.02 | [11] 0.005 | [12] 0.019 | [13] -0.022 | [14] -0.017 | [15] -0.027 | [16] -0.012

RAC2 (UniProt P15153)
inactive: erlotinib 0.009 | [1] 0.018 | [2] 0.014 | [3] -0.035 | [4] -0.01 | [5] 0.012 | [6] 0.034 | [7] 0.069 | [8] -0.036 | IRAK-1-4 Inhibitor I 0.024 | ibrutinib 0.094 | [9] -0.04 | ralimetinib 0.07 | [10] -0.027 | [11] 0.047 | [12] -0.005 | [13] 0.017 | [14] -0.022 | [15] 0.045 | [16] -0.014

RBBP7 (UniProt Q16576)
Chain of UniProt Q16576 (Q16576 whole entry, looked up): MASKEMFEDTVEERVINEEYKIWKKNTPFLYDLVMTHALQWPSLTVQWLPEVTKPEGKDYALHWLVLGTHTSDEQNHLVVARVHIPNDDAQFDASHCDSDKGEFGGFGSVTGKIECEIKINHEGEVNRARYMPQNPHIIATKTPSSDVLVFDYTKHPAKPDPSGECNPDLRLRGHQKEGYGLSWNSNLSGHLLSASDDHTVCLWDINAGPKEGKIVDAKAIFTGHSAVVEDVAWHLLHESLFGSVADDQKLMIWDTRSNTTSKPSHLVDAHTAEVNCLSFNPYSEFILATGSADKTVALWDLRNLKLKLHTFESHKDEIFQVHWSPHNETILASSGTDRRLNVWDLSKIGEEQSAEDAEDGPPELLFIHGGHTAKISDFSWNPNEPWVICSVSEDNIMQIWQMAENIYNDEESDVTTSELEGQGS
inactive: erlotinib -0.038 | [1] -0.032 | [2] -0.021 | [3] -0.005 | [4] 0.007 | [5] -0.014 | [6] -0.008 | [7] 0.045 | [8] -0.022 | IRAK-1-4 Inhibitor I -0.082 | ibrutinib 0.062 | [9] 0.018 | ralimetinib 0.018 | [10] 0 | [11] -0.042 | [12] -0.003 | [13] 0.014 | [14] -0.114 | [15] 0.002 | [16] -0.03

RDH10 (UniProt Q8IZV5)
Chain of UniProt Q8IZV5 (Q8IZV5 whole entry, looked up): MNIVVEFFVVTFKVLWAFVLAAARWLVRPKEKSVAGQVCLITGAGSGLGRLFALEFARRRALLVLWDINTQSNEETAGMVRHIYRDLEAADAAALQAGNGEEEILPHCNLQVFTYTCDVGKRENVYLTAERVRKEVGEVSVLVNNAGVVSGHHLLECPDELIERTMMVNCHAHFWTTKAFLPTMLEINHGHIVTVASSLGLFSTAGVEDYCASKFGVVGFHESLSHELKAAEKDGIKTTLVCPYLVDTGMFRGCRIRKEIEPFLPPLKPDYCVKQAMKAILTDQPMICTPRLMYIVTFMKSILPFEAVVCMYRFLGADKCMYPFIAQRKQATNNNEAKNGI
inactive: erlotinib 0.043 | [1] 0.001 | [2] -0.019 | [3] 0.087 | [4] -0.028 | [5] -0.022 | [6] -0.013 | [7] 0.024 | [8] -0.023 | IRAK-1-4 Inhibitor I 0.001 | ibrutinib 0.016 | [9] -0.015 | ralimetinib 0.04 | [10] -0.013 | [11] 0.03 | [12] -0.007 | [13] -0.033 | [14] -0.045 | [15] -0.034 | [16] -0.016

RAE1 (UniProt P78406)
Chain of UniProt P78406 (P78406 whole entry, looked up): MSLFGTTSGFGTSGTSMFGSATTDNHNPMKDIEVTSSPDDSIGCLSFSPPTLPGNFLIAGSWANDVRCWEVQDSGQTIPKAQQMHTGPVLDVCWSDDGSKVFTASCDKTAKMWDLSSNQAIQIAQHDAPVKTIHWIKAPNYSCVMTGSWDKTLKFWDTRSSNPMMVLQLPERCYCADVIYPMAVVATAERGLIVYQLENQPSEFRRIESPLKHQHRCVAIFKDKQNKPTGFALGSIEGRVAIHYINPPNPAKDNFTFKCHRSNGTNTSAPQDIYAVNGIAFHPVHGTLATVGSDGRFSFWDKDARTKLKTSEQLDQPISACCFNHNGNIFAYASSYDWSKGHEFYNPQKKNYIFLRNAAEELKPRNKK
inactive: erlotinib 0.045 | [1] -0.036 | [2] 0.014 | [3] 0.046 | [4] 0.012 | [5] -0.021 | [6] -0.007 | [7] -0.019 | [8] 0.033 | IRAK-1-4 Inhibitor I -0.024 | ibrutinib -0.033 | [9] -0.01 | ralimetinib 0.007 | [10] 0.185 | [11] -0.007 | [12] -0.022 | [13] 0.012 | [14] -0.064 | [15] 0.011 | [16] 0.023

SEC61G (UniProt P60059)
Chain of UniProt P60059 (P60059 whole entry, looked up): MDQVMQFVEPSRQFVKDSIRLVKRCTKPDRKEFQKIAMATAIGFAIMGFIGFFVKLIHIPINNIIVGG
inactive: erlotinib 0.065 | [1] -0.196 | [2] -0.111 | [3] 0.032 | [4] 0.043 | [5] 0.032 | [6] -0.126 | [7] -0.096 | [8] 0.065 | IRAK-1-4 Inhibitor I 0.083 | ibrutinib 0.037 | [9] 0 | ralimetinib -0.019 | [10] -0.229 | [11] -0.052 | [12] -0.081 | [13] -0.053 | [14] 0.071 | [15] 0.004 | [16] 0.052

RAB3IL1 (UniProt Q8TBN0)
inactive: erlotinib -0.026 | [1] 0.005 | [2] -0.021 | [3] 0.024 | [4] -0.05 | [5] 0.053 | [6] -0.038 | [7] -0.013 | [8] -0.003 | IRAK-1-4 Inhibitor I 0.011 | ibrutinib 0.03 | [9] -0.035 | ralimetinib 0.021 | [10] -0.022 | [11] 0.004 | [12] 0.116 | [13] -0.006 | [14] 0.02 | [15] -0.024 | [16] 0.003

RPS9 (UniProt P46781)
inactive: erlotinib -0.034 | [1] 0.022 | [2] -0.03 | [3] -0.054 | [4] -0.016 | [5] -0.011 | [6] 0.011 | [7] 0.025 | [8] -0.018 | IRAK-1-4 Inhibitor I -0.017 | ibrutinib -0.02 | [9] 0.015 | ralimetinib 0.016 | [10] 0.026 | [11] -0.007 | [12] -0.038 | [13] -0.095 | [14] -0.048 | [15] 0.006 | [16] 0.043

SAMHD1 (UniProt Q9Y3Z3)
Chain of UniProt Q9Y3Z3 (Q9Y3Z3 whole entry, looked up): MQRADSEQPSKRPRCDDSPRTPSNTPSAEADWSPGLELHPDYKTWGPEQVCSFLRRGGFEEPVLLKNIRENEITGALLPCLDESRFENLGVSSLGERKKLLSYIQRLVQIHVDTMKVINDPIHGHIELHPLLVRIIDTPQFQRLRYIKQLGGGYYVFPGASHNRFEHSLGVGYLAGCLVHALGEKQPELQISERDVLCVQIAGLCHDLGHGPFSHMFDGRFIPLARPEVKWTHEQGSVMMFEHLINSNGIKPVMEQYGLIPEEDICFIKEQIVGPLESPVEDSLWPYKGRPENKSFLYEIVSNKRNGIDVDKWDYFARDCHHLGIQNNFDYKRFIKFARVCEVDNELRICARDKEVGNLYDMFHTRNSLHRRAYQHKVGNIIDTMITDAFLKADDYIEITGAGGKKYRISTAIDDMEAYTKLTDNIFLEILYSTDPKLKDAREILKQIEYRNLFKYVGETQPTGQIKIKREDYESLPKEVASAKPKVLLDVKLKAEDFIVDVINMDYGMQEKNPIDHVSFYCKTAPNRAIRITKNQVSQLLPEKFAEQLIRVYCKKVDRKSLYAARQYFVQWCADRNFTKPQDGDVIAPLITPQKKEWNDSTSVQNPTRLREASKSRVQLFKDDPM
inactive: erlotinib 0.035 | [1] 0.036 | [2] 0.004 | [3] 0.015 | [4] 0.005 | [5] -0.021 | [6] -0.057 | [7] -0.065 | [8] 0.035 | IRAK-1-4 Inhibitor I 0.013 | ibrutinib -0.009 | [9] -0.022 | ralimetinib 0.056 | [10] -0.004 | [11] -0.002 | [12] 0.003 | [13] -0.017 | [14] 0.006 | [15] 0.067 | [16] -0.003

RRM1 (UniProt P23921)
Chain of UniProt P23921 (P23921 whole entry, looked up): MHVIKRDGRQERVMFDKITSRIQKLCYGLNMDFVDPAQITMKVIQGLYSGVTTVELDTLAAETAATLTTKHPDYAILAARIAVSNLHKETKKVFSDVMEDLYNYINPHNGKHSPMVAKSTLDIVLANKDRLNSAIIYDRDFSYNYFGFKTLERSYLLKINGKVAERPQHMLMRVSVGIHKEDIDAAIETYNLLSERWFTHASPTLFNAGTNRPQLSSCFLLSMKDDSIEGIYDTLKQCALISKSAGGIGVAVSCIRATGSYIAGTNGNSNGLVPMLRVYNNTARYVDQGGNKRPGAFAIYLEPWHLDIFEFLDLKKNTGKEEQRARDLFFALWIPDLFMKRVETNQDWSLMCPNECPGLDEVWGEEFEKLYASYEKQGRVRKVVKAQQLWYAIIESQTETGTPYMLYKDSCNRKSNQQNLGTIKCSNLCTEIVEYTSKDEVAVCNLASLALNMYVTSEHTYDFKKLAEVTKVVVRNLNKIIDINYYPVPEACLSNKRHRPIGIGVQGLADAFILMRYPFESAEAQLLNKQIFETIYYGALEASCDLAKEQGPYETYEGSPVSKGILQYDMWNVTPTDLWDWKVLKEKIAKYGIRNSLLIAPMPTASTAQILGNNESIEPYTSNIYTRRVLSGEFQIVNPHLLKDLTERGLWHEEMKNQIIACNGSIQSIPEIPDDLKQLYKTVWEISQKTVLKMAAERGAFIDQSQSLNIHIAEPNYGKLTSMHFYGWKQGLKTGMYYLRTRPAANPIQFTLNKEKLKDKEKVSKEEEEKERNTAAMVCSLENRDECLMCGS
inactive: erlotinib 0.018 | [1] -0.019 | [2] 0.007 | [3] 0.025 | [4] 0.029 | [5] -0.01 | [6] -0.043 | [7] -0.046 | [8] -0.022 | IRAK-1-4 Inhibitor I 0.021 | ibrutinib 0.025 | [9] 0 | ralimetinib 0.005 | [10] -0.01 | [11] 0.022 | [12] 0 | [13] -0.033 | [14] -0.009 | [15] 0.024 | [16] 0.016

R3HCC1 (UniProt Q9Y3T6)
Chain of UniProt Q9Y3T6 (Q9Y3T6 whole entry, looked up, one chain of several): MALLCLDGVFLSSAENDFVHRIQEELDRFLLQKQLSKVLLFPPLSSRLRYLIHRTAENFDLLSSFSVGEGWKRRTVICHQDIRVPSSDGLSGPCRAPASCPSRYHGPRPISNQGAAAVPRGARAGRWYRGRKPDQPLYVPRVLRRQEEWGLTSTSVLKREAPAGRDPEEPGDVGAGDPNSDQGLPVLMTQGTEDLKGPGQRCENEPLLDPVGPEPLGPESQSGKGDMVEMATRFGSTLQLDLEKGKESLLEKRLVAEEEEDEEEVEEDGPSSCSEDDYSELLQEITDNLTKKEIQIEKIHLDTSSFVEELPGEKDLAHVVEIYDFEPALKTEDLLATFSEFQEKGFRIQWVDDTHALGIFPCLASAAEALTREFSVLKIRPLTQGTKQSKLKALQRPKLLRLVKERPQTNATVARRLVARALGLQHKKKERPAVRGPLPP
inactive: erlotinib -0.015 | [1] -0.118 | [2] 0.055 | [3] 0.074 | [4] -0.086 | [5] 0.071 | [6] -0.008 | [7] 0.006 | [8] -0.016 | IRAK-1-4 Inhibitor I -0.044 | ibrutinib 0.02 | [9] 0.058 | ralimetinib 0.016 | [10] -0.028 | [11] -0.045 | [12] 0.022 | [13] -0.061 | [14] 0.017 | [15] -0.001 | [16] 0.025

RHAG (UniProt Q02094)
Chain of UniProt Q02094 (Q02094 whole entry, looked up): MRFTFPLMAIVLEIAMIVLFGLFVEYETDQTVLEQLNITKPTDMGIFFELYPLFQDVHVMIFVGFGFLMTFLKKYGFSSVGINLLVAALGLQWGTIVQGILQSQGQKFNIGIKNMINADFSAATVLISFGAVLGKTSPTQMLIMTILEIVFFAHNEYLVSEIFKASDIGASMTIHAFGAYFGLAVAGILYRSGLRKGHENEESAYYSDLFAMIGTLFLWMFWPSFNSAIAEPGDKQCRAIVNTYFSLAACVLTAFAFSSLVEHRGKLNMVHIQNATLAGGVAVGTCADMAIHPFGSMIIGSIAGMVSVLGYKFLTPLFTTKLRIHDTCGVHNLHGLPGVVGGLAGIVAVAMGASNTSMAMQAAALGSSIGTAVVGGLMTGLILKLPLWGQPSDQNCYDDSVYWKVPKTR
inactive: erlotinib 0.017 | [1] -0.123 | [2] -0.087 | [3] 0.086 | [4] -0.007 | [5] -0.012 | [6] -0.145 | [7] -0.126 | [8] -0.014 | IRAK-1-4 Inhibitor I 0.081 | ibrutinib 0.004 | [9] -0.035 | ralimetinib -0.001 | [10] -0.068 | [11] 0.042 | [12] 0.09 | [13] -0.056 | [14] 0.08 | [15] 0.008 | [16] -0.003

SCO1 (UniProt O75880)
Chain of UniProt O75880 (O75880 whole entry, looked up): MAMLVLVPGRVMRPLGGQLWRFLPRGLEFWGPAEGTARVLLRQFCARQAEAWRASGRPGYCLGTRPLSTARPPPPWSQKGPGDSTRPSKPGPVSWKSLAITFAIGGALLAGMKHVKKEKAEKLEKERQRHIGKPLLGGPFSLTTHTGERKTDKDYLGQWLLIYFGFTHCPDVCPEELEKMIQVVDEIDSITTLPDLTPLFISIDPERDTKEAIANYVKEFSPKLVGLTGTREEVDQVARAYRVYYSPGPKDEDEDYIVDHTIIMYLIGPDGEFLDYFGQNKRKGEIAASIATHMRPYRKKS
inactive: erlotinib 0.008 | [1] -0.06 | [2] 0.036 | [3] -0.014 | [4] 0.011 | [5] 0.012 | [6] -0.045 | [7] 0.033 | [8] 0.068 | IRAK-1-4 Inhibitor I 0.006 | ibrutinib 0.029 | [9] 0.006 | ralimetinib -0.006 | [10] -0.072 | [11] -0.11 | [12] 0.044 | [13] -0.011 | [14] 0.021 | [15] -0.065 | [16] -0.023

REL isoform 2 (UniProt Q04864)
inactive: erlotinib 0.022 | [1] -0.005 | [2] -0.048 | [3] 0.016 | [4] -0.017 | [5] 0.037 | [6] -0.019 | [7] -0.011 | [8] -0.02 | IRAK-1-4 Inhibitor I 0.019 | ibrutinib 0.032 | [9] 0.015 | ralimetinib 0.06 | [10] -0.003 | [11] 0.005 | [12] -0.018 | [13] 0.038 | [14] 0.022 | [15] -0.023 | [16] 0.049

RPS6KB1 (UniProt P23443)
Chain of UniProt P23443 (P23443 whole entry, looked up): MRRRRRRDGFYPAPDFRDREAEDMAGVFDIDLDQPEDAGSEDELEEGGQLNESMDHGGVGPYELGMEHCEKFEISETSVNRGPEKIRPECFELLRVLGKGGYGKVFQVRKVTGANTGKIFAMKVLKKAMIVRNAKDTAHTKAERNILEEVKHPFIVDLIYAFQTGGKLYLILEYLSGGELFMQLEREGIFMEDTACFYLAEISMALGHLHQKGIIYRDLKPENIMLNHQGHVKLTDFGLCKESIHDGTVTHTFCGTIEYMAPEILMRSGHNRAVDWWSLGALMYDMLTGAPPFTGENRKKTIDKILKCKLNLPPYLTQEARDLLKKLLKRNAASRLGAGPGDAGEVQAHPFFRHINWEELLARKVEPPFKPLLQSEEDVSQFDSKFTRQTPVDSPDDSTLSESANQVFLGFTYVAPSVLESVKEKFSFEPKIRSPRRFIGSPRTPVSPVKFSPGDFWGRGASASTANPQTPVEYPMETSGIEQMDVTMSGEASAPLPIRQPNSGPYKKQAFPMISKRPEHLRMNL
inactive: erlotinib -0.017 | [1] -0.018 | [2] -0.034 | [3] 0.013 | [4] -0.001 | [5] 0.083 | [7] 0.085 | [8] 0.027 | IRAK-1-4 Inhibitor I 0.028 | ibrutinib 0.024 | ralimetinib 0.026 | [10] 0.007 | [11] -0.027 | [12] 0 | [13] 0.01 | [14] -0.029 | [15] -0.01 | [16] -0.001
active: [6] 0.322 | [9] 0.355

— the supplement of paper PMC10849652
